Some test systems named below: NCI-H23 lung; NCI-H226 lung; NCI-H322M lung; HOP-62 NSCLC; NCI-H460 lung; HOP-92 NSCLC; NCI-H522 lung; A549/ATCC NSCLC; 786-0 renal; COLO 205 colon; DU-145 prostate; K-562 leukemia; MALME-3M melanoma; MDA-MB-231 breast; RXF 393 renal; SF-268 CNS; SF-295 CNS; SF-539 CNS; UACC-257 melanoma; M14 melanoma.
Experiment in all cases: NCI-60 one-dose screen, 48 h (100 = growth as untreated, 0 = no growth, -100 = all killed)
What all share (conditions): 10 µM unless noted

Each structure is given as a SMILES string. The panel holds about 83,000 compounds, 20% with a hit somewhere; the sample as a whole holds those more often.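 The test compound was applied at a single concentration to cells in 96-well plates for 48 hours, and percent growth was recorded.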 A number with no mark means an inactive call. Active and inactive are the calls of the source. How the source made its calls: active means growth percent below 10; inactive means the rest.

With `COc1cc2c(c(O)c1Br)C(=O)c1c(O)cc(C[C@H](C)O)cc1[C@H]2[C@H]1c2cc(C[C@H](C)O)cc(O)c2C(=O)c2c1cc(OC)c(Br)c2O`, the growth was 6.19% (active) in the experiment on NCI-H23 lung; 14.3% in the experiment with NCI-H226 lung; 17.2% in the experiment with NCI-H322M lung; 16.5% with HOP-62 NSCLC; 0.308% (active) in the experiment on NCI-H460 lung; -21.3% (active) with HOP-92 NSCLC. The growth is 2.22% (active) in the experiment on NCI-H522 lung; 11.1% in the experiment on A549/ATCC NSCLC; 10.4% with 786-0 renal; -35.3% (active) in the experiment on COLO 205 colon; 24.5% in the experiment on DU-145 prostate; 5.05% (active) in the experiment with K-562 leukemia. For the same compound, the growth in the experiment with MALME-3M melanoma is -26.8% (active); in the experiment on MDA-MB-231 breast, -58.1% (active); in the experiment on RXF 393 renal it was 21.1%; in the experiment on SF-268 CNS, 19.4%; with SF-295 CNS it was -21.4% (active); in the experiment on SF-539 CNS it was -23.8% (active). Further, the growth in the experiment with UACC-257 melanoma was -2.79% (active); with M14 melanoma it was 16.5%.
For the compound `CCCCNC(=O)Oc1ccc(/C(=C(\C)c2ccccc2)c2ccc(OCCN3CCCCC3)cc2)cc1`, the growth is 67.9% with NCI-H23 lung; 86.8% with NCI-H226 lung; 75.3% in the experiment on NCI-H322M lung; 77.9% with HOP-62 NSCLC; 40.5% in the experiment with NCI-H460 lung; 68.1% with HOP-92 NSCLC. Besides, the growth is 73.1% with NCI-H522 lung; 57.8% with A549/ATCC NSCLC; 27.1% with 786-0 renal; 14.3% in the experiment on COLO 205 colon; 82.3% in the experiment on DU-145 prostate; 5.45% (active) in the experiment with K-562 leukemia. The growth in the experiment on MALME-3M melanoma was 44.6%; in the experiment with MDA-MB-231 breast, 73%; in the experiment with RXF 393 renal, 53.2%; with SF-268 CNS it was 67.7%; in the experiment with SF-295 CNS it was 42.6%; in the experiment with SF-539 CNS, 31%. For the same compound, the growth was -24.1% (active) in the experiment with UACC-257 melanoma and -15.6% (active) in the experiment on M14 melanoma.
Take `CN1CCC(=C(c2ccccc2)c2ccccc2)C(c2ccccc2)C1` (stereo not given): the growth was 88.1% with NCI-H23 lung; 96.3% in the experiment on NCI-H226 lung; 96.7% in the experiment on NCI-H322M lung; 101% with HOP-62 NSCLC; 103% with NCI-H460 lung; 82.8% in the experiment on HOP-92 NSCLC. In addition, the growth in the experiment on NCI-H522 lung was 85.2%; in the experiment on A549/ATCC NSCLC it was 90.8%; in the experiment with 786-0 renal, 95.1%; with COLO 205 colon, 83%; in the experiment with DU-145 prostate it was 104%; in the experiment on K-562 leukemia it was 106%. Further, the growth in the experiment with MALME-3M melanoma is 104%; in the experiment with MDA-MB-231 breast, 94.8%; in the experiment with RXF 393 renal it was 88%; with SF-268 CNS, 97.8%; in the experiment on SF-295 CNS it was 99.3%; in the experiment with SF-539 CNS, 101%. The figures for the growth with UACC-257 melanoma and in the experiment on M14 melanoma were 105% and 112%, respectively.
With `COc1cc2nc(-c3ccc(Cl)cc3)cc(OCCCN3CCC(O)CC3)c2cc1OC`, the growth in the experiment with NCI-H23 lung is 76.1%; in the experiment on NCI-H226 lung, 3.82% (active); in the experiment on NCI-H322M lung, 58.3%; in the experiment on HOP-62 NSCLC, 63.2%; with NCI-H460 lung, 23.8%; in the experiment on HOP-92 NSCLC, 38.1%. The growth with NCI-H522 lung is 33.4%; with A549/ATCC NSCLC, 34.9%; with 786-0 renal, 75.2%; in the experiment with COLO 205 colon, 23.8%; with DU-145 prostate it was 38.5%; in the experiment on K-562 leukemia, 13.9%. In addition, the growth in the experiment with MALME-3M melanoma was 64%; in the experiment with MDA-MB-231 breast, 26.1%; with RXF 393 renal, 46.3%; with SF-268 CNS, 54.8%; with SF-295 CNS, -10.5% (active); in the experiment with SF-539 CNS it was 54.3%. The growth was 8.39% (active) in the experiment with UACC-257 melanoma and -48% (active) in the experiment on M14 melanoma.
As to `COc1ccc(C(=O)Nc2cccc(C3CCc4c(cc(OC)c(OC)c4OC)O3)c2)cc1` (stereo not given), the growth was 58.9% in the experiment on NCI-H23 lung; 30.1% with NCI-H226 lung; 75.9% in the experiment on NCI-H322M lung; 39.8% with HOP-62 NSCLC; 25.7% with NCI-H460 lung; 61.3% with HOP-92 NSCLC. Further, the growth with NCI-H522 lung is 42.7%; with A549/ATCC NSCLC, 43.4%; with 786-0 renal, 68.7%; in the experiment with COLO 205 colon it was 67.9%; in the experiment with DU-145 prostate, 69.9%; with K-562 leukemia, 16.8%. For the same compound, the growth in the experiment with MALME-3M melanoma was 46.2%; in the experiment with MDA-MB-231 breast, 63.1%; in the experiment on RXF 393 renal, 81.1%; in the experiment on SF-268 CNS it was 52.7%; with SF-295 CNS it was 42.2%; with SF-539 CNS, 61.3%. Besides, the figures for the growth in the experiment with UACC-257 melanoma and with M14 melanoma were 52% and 34.2%, respectively.
`COc1cccc(-c2nc3occn3c2-c2ccnc(NCCNS(=O)(=O)c3ccc(C(F)(F)F)cc3)n2)c1`: the growth in the experiment on NCI-H23 lung was 98.2%; with NCI-H226 lung, 75.8%; with NCI-H322M lung, 98.9%; in the experiment with HOP-62 NSCLC it was 119%; in the experiment with NCI-H460 lung, 88%; with HOP-92 NSCLC, 95.9%. Besides, the growth is 86.6% in the experiment with NCI-H522 lung; 87.9% in the experiment on A549/ATCC NSCLC; 79.5% in the experiment with 786-0 renal; 77.7% in the experiment with COLO 205 colon; 96.4% in the experiment on DU-145 prostate; 71.6% in the experiment with K-562 leukemia. The growth in the experiment with MALME-3M melanoma was 107%; in the experiment on MDA-MB-231 breast it was 87.2%; in the experiment on RXF 393 renal it was 90.8%; with SF-268 CNS, 88.2%; in the experiment on SF-295 CNS, 99.1%; in the experiment on SF-539 CNS, 104%. For the same compound, the growth is 121% with UACC-257 melanoma and 102% in the experiment with M14 melanoma.
As to `CCCCOc1ccc(/C(C)=N/Nc2cc(C)nc3ccc(Br)cc23)cc1`, the growth with NCI-H23 lung is 90.7%; in the experiment with NCI-H226 lung it was 89.6%; with NCI-H322M lung it was 103%; with HOP-62 NSCLC it was 88.7%; in the experiment on NCI-H460 lung, 14.2%; in the experiment on HOP-92 NSCLC, 78.4%. Also, the growth in the experiment on NCI-H522 lung is 96.9%; in the experiment on A549/ATCC NSCLC, 92.5%; with 786-0 renal it was 95.1%; in the experiment with COLO 205 colon, 26.5%; in the experiment on DU-145 prostate, 96.3%; in the experiment on K-562 leukemia, 15.7%. Also, the growth in the experiment on MALME-3M melanoma is 145%; in the experiment on MDA-MB-231 breast it was 81.3%; in the experiment with RXF 393 renal, 94.3%; with SF-268 CNS it was 96.3%; in the experiment with SF-295 CNS, 76.2%; in the experiment with SF-539 CNS, 98.7%. Moreover, the values for the growth in the experiment with UACC-257 melanoma and in the experiment on M14 melanoma were 114% and 104%, respectively.

The record behind these values is PubChem BioAssay (NCI).
